Positions count from the first letter of the chain named.
How the values were obtained:
Assay in all cases: HT-SELEX; high values mean tight binding
Settings in all cases: protein: recombinant; vector His6-GST; dsDNA, one strand shown
SALL4 ZFC4 WT (HT-SELEX) = biological target: T1, SALL4 ZFC4 WT (HT-SELEX) (Mus musculus, UniProt Q8BX22 870-940)
T1 sequence: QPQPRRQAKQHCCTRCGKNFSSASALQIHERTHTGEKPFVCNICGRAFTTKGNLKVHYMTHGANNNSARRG
In short: (§1)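 Purified recombinant mouse SALL4 zinc finger cluster 4 (residues 870–940, 1 µg) was incubated with library DNA (1.5 µg first cycle, 200 ng later) in 100 µl of 10 mM Tris–HCl pH 7.5, 50 mM NaCl, poly(dI-dC) and DTT for 10 min at room temperature, with Ni2+ bead capture and reselection for up to 6 cycles in triplicate. MiSeq reads were scanned for 6-mers. Binding signal is each canonical k-mer's read fraction as fold change relative to the initial random library.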

[1] = biological target: T2, SALL4 ZFC4 R900W (HT-SELEX) (Mus musculus, UniProt Q8BX22 870-940, R900W)
T2 sequence: T1 sequence with R31W
In short: as §1

[2] = biological target: T3, SALL4 ZFC4 G921D (HT-SELEX) (Mus musculus, UniProt Q8BX22 870-940, G921D)
T3 sequence: T1 sequence with G52D
In short: as §1

Q: Which binding signal (SALL4 ZFC4 WT (HT-SELEX)) does the source give for ATTACA here?
A: Its binding signal is 2.21 ± 0.144 fold-change vs cycle 0.

Q: And the binding signal [1]?
A: The binding signal was 2.06 ± 0.11 fold-change vs cycle 0.

Q: And the binding signal [2]?
A: Its binding signal is 1.82 ± 0.177 fold-change vs cycle 0.

Q: Which binding signal (SALL4 ZFC4 WT (HT-SELEX)) does the source give for GAAATC here?
A: The binding signal was 1.25 ± 0.0302 fold-change vs cycle 0.

Q: What about the binding signal [1] of the same sequence?
A: The binding signal was 1.28 ± 0.0173 fold-change vs cycle 0.

Q: And the binding signal [2]?
A: The binding signal was 1.27 ± 0.0773 fold-change vs cycle 0.

Q: With CATTAC as the sequence, how does the binding signal (SALL4 ZFC4 WT (HT-SELEX)) read?
A: The binding signal was 1.43 ± 0.0799 fold-change vs cycle 0.

Q: What about the binding signal [1] of the same sequence?
A: Its binding signal is 1.52 ± 0.113 fold-change vs cycle 0.

Q: What about the binding signal [2] of the same sequence?
A: The binding signal was 1.41 ± 0.113 fold-change vs cycle 0.

Q: With CTTAAC as the sequence, how does the binding signal (SALL4 ZFC4 WT (HT-SELEX)) read?
A: Its binding signal is 1.38 ± 0.0537 fold-change vs cycle 0.

Q: What about the binding signal [1] of the same sequence?
A: Its binding signal is 1.58 ± 0.0426 fold-change vs cycle 0.

Q: What about the binding signal [2] of the same sequence?
A: The binding signal was 1.42 ± 0.0747 fold-change vs cycle 0.

Q: How did the binding signal (SALL4 ZFC4 WT (HT-SELEX)) turn out when GGACAA was run?
A: Its binding signal is 0.637 ± 0.0222 fold-change vs cycle 0.

Q: And the binding signal [1]?
A: Its binding signal is 0.742 ± 0.00957 fold-change vs cycle 0.

Q: What about the binding signal [2] of the same sequence?
A: The binding signal was 0.828 ± 0.043 fold-change vs cycle 0.

Q: With GGACAC as the sequence, how does the binding signal (SALL4 ZFC4 WT (HT-SELEX)) read?
A: The binding signal was 0.362 ± 0.012 fold-change vs cycle 0.

Q: And the binding signal [1]?
A: Its binding signal is 0.454 ± 0.013 fold-change vs cycle 0.

Q: What about the binding signal [2] of the same sequence?
A: The binding signal was 0.559 ± 0.0612 fold-change vs cycle 0.

Q: For GCCTGA, which binding signal (SALL4 ZFC4 WT (HT-SELEX)) is on record?
A: The binding signal was 0.303 ± 0.0278 fold-change vs cycle 0.

Q: What about the binding signal [1] of the same sequence?
A: The binding signal was 0.386 ± 0.0159 fold-change vs cycle 0.

Q: And the binding signal [2]?
A: Its binding signal is 0.497 ± 0.0446 fold-change vs cycle 0.

Q: Which results are given for CTTCTA?
A: binding signal (SALL4 ZFC4 WT (HT-SELEX)): 1.36 ± 0.0301 fold-change vs cycle 0; binding signal [1]: 1.53 ± 0.0956 fold-change vs cycle 0; binding signal [2]: 1.4 ± 0.104 fold-change vs cycle 0

Q: Which binding signal (SALL4 ZFC4 WT (HT-SELEX)) does the source give for AACAGG here?
A: Its binding signal is 0.801 ± 0.0521 fold-change vs cycle 0.

Q: And the binding signal [1]?
A: Its binding signal is 0.937 ± 0.0272 fold-change vs cycle 0.

Q: What about the binding signal [2] of the same sequence?
A: The binding signal was 0.942 ± 0.0148 fold-change vs cycle 0.

Q: What does the source list for CTAGAC?
A: binding signal (SALL4 ZFC4 WT (HT-SELEX)): 0.775 ± 0.0462 fold-change vs cycle 0; binding signal [1]: 0.888 ± 0.0389 fold-change vs cycle 0; binding signal [2]: 0.932 ± 0.00894 fold-change vs cycle 0

Q: How did the binding signal (SALL4 ZFC4 WT (HT-SELEX)) turn out when CTGAGA was run?
A: The binding signal was 0.788 ± 0.03 fold-change vs cycle 0.

Q: And the binding signal [1]?
A: The binding signal was 0.922 ± 0.033 fold-change vs cycle 0.

Q: What about the binding signal [2] of the same sequence?
A: Its binding signal is 0.951 ± 0.0498 fold-change vs cycle 0.

Q: Which results are given for ATACGG?
A: binding signal (SALL4 ZFC4 WT (HT-SELEX)): 0.67 ± 0.0205 fold-change vs cycle 0; binding signal [1]: 0.767 ± 0.0197 fold-change vs cycle 0; binding signal [2]: 0.808 ± 0.0319 fold-change vs cycle 0

Q: For TATACA, which binding signal (SALL4 ZFC4 WT (HT-SELEX)) is on record?
A: Its binding signal is 2.08 ± 0.107 fold-change vs cycle 0.

Q: And the binding signal [1]?
A: The binding signal was 1.99 ± 0.114 fold-change vs cycle 0.

Q: And the binding signal [2]?
A: The binding signal was 1.77 ± 0.145 fold-change vs cycle 0.

Q: What does the source list for ACTCAT?
A: binding signal (SALL4 ZFC4 WT (HT-SELEX)): 1.52 ± 0.0846 fold-change vs cycle 0; binding signal [1]: 1.54 ± 0.0355 fold-change vs cycle 0; binding signal [2]: 1.47 ± 0.11 fold-change vs cycle 0

Q: GATGAC was tested. Which binding signal (SALL4 ZFC4 WT (HT-SELEX)) did it give?
A: The binding signal was 0.865 ± 0.0236 fold-change vs cycle 0.

Q: What about the binding signal [1] of the same sequence?
A: The binding signal was 0.962 ± 0.0544 fold-change vs cycle 0.

Q: And the binding signal [2]?
A: The binding signal was 1.01 ± 0.0406 fold-change vs cycle 0.

Q: With ATACAC as the sequence, how does the binding signal (SALL4 ZFC4 WT (HT-SELEX)) read?
A: The binding signal was 1.31 ± 0.0559 fold-change vs cycle 0.

Q: And the binding signal [1]?
A: The binding signal was 1.36 ± 0.0547 fold-change vs cycle 0.

Q: And the binding signal [2]?
A: The binding signal was 1.35 ± 0.0583 fold-change vs cycle 0.

Q: Which binding signal (SALL4 ZFC4 WT (HT-SELEX)) does the source give for CAAGGC here?
A: The binding signal was 0.301 ± 0.0203 fold-change vs cycle 0.

Q: What about the binding signal [1] of the same sequence?
A: Its binding signal is 0.371 ± 0.0118 fold-change vs cycle 0.

Q: And the binding signal [2]?
A: The binding signal was 0.492 ± 0.0622 fold-change vs cycle 0.

Q: Which results are given for AGTCAC?
A: binding signal (SALL4 ZFC4 WT (HT-SELEX)): 0.789 ± 0.043 fold-change vs cycle 0; binding signal [1]: 0.9321 ± 0.00858 fold-change vs cycle 0; binding signal [2]: 0.975 ± 0.0241 fold-change vs cycle 0

Q: For AAAACA, which binding signal (SALL4 ZFC4 WT (HT-SELEX)) is on record?
A: Its binding signal is 1.61 ± 0.0773 fold-change vs cycle 0.

Q: What about the binding signal [1] of the same sequence?
A: The binding signal was 1.67 ± 0.055 fold-change vs cycle 0.

Q: And the binding signal [2]?
A: The binding signal was 1.55 ± 0.0435 fold-change vs cycle 0.

Q: For TCTTCA, which binding signal (SALL4 ZFC4 WT (HT-SELEX)) is on record?
A: The binding signal was 1.42 ± 0.033 fold-change vs cycle 0.

Q: What about the binding signal [1] of the same sequence?
A: Its binding signal is 1.6 ± 0.094 fold-change vs cycle 0.

Q: What about the binding signal [2] of the same sequence?
A: The binding signal was 1.48 ± 0.131 fold-change vs cycle 0.

Q: With ACTGAA as the sequence, how does the binding signal (SALL4 ZFC4 WT (HT-SELEX)) read?
A: Its binding signal is 1.38 ± 0.0494 fold-change vs cycle 0.

Q: What about the binding signal [1] of the same sequence?
A: The binding signal was 1.5 ± 0.11 fold-change vs cycle 0.

Q: And the binding signal [2]?
A: Its binding signal is 1.39 ± 0.103 fold-change vs cycle 0.

Q: Which results are given for CGTTGA?
A: binding signal (SALL4 ZFC4 WT (HT-SELEX)): 0.664 ± 0.053 fold-change vs cycle 0; binding signal [1]: 0.763 ± 0.00493 fold-change vs cycle 0; binding signal [2]: 0.839 ± 0.0136 fold-change vs cycle 0

Q: How did the binding signal (SALL4 ZFC4 WT (HT-SELEX)) turn out when ACCACC was run?
A: The binding signal was 0.457 ± 0.039 fold-change vs cycle 0.

Q: And the binding signal [1]?
A: The binding signal was 0.514 ± 0.0309 fold-change vs cycle 0.

Q: What about the binding signal [2] of the same sequence?
A: The binding signal was 0.616 ± 0.0424 fold-change vs cycle 0.

Q: How did the binding signal (SALL4 ZFC4 WT (HT-SELEX)) turn out when AGCGAT was run?
A: Its binding signal is 0.553 ± 0.0342 fold-change vs cycle 0.

Q: What about the binding signal [1] of the same sequence?
A: The binding signal was 0.644 ± 0.0243 fold-change vs cycle 0.

Q: What about the binding signal [2] of the same sequence?
A: The binding signal was 0.766 ± 0.0387 fold-change vs cycle 0.

Q: Which results are given for ACTACT?
A: binding signal (SALL4 ZFC4 WT (HT-SELEX)): 1.38 ± 0.0657 fold-change vs cycle 0; binding signal [1]: 1.52 ± 0.107 fold-change vs cycle 0; binding signal [2]: 1.43 ± 0.121 fold-change vs cycle 0

Q: With CACTTA as the sequence, how does the binding signal (SALL4 ZFC4 WT (HT-SELEX)) read?
A: Its binding signal is 1.34 ± 0.0677 fold-change vs cycle 0.

Q: And the binding signal [1]?
A: The binding signal was 1.46 ± 0.0563 fold-change vs cycle 0.

Q: And the binding signal [2]?
A: Its binding signal is 1.38 ± 0.0979 fold-change vs cycle 0.

Q: CATACC was tested. Which binding signal (SALL4 ZFC4 WT (HT-SELEX)) did it give?
A: The binding signal was 0.854 ± 0.0198 fold-change vs cycle 0.

Q: And the binding signal [1]?
A: The binding signal was 0.927 ± 0.0242 fold-change vs cycle 0.

Q: And the binding signal [2]?
A: The binding signal was 0.944 ± 0.0221 fold-change vs cycle 0.

Q: Which binding signal (SALL4 ZFC4 WT (HT-SELEX)) does the source give for AATGTC here?
A: Its binding signal is 1.08 ± 0.0855 fold-change vs cycle 0.

Q: And the binding signal [1]?
A: Its binding signal is 1.21 ± 0.0715 fold-change vs cycle 0.

Q: And the binding signal [2]?
A: The binding signal was 1.22 ± 0.0672 fold-change vs cycle 0.

Q: Which binding signal (SALL4 ZFC4 WT (HT-SELEX)) does the source give for CCCAGA here?
A: The binding signal was 0.431 ± 0.0214 fold-change vs cycle 0.

Q: And the binding signal [1]?
A: Its binding signal is 0.51 ± 0.0216 fold-change vs cycle 0.

Q: What about the binding signal [2] of the same sequence?
A: The binding signal was 0.583 ± 0.0525 fold-change vs cycle 0.

Q: What does the source list for CTCCTA?
A: binding signal (SALL4 ZFC4 WT (HT-SELEX)): 0.926 ± 0.0641 fold-change vs cycle 0; binding signal [1]: 1.07 ± 0.0219 fold-change vs cycle 0; binding signal [2]: 1.05 ± 0.0362 fold-change vs cycle 0
